# MCL1-BIM inh: MCL1-BIM-BH3 interaction inhibition (human). AID 2057. 320,000 tested, 0.68% active. Q07820. GST-MCL1 / FITC-Bim-BH3 fluorescence polarization. inhibition, % at 10.9 µM;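 active = inhibition above the mean inhibition of all tested compounds plus 3 SD, set per campaign, cut at about 40% in these data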;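 also: 0% = DMSO wells and 100% = unlabeled Bim-BH3 peptide control; higher means more loss of mP so more displacement of Bim peptide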
# Target sequence (Q07820 whole entry, looked up): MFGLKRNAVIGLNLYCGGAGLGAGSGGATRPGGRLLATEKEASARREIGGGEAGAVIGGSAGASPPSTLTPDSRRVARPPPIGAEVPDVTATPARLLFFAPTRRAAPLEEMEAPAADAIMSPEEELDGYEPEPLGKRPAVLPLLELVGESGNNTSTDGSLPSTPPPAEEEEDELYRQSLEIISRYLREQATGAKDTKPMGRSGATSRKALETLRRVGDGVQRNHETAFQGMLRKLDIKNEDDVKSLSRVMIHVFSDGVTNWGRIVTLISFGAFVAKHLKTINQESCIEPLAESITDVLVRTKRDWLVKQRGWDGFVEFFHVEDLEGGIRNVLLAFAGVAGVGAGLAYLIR
# BCLXL inh: inhibitors of human Bcl-xL. Q07817. GST-Bcl-xL / FITC-Bim BH3 peptide fluorescence polarization. inhibition, % at 10.9 µM. 320,000 tested, 0.7% active. AID 2129;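 active = inhibition above the mean of all tested compounds plus 3 SD, cutoff set per campaign, cut at about 30% in these data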;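 also: 0% = DMSO wells and 100% = unlabeled Bim-BH3 peptide competitor; inhibitors lower millipolarization by displacing the labeled peptide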
# GLD-1 TGE inh: GLD-1-TGE RNA interaction inhibition (C. elegans); AID 2280; purified GLD-1 + fluorescein TGE RNA, fluorescence polarization; Q17339; inhibition, % at 5.96 µM; 320,000 tested, 0.44% active;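 active = percent inhibition above a per-plate cutoff, the plate mean of test compounds plus 3 SD, cut at about 30% in these data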;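 also: 0% = DMSO wells with GLD-1 and probe and 100% = wells lacking GLD-1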
# EBV gp42 block: inhibitors of Epstein-Barr virus glycoprotein 42 | Fluorescence polarization binding assay, mP read-out | inhibition, % (tested at 21.74 µM) | 220,000 tested, 0.42% active | AID 1085; in the data active = inhibition above about 50%
# MEX-5 binding: C. elegans MEX-5 TCR-2 RNA binding activity. MEX-5/FITC-TCR2 RNA binding, fluorescence polarization; stronger effect = lower value. activity score (negative = inhibition of binding), % at 10 µM. 300,000 tested, 0.38% active. AID 1832;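 active = inhibition past about -25% in most replicates, and total fluorescence under double the plate's negative control median, limit read from the data; inconclusive = replicates evenly split on the limit, or fluorescence at least double controls; inactive = too little inhibition in most replicates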;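 also: 0% = DMSO and -100% = 5 µM competing unlabeled TCR2 RNA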
# BCLXL inh confirm: counter-screen for MCL1 inhibitors: confirmation of human Bcl-xL inhibitors. GST-Bcl-xL / FITC-Bim BH3 peptide FP binding. shares compounds with MCL1-BIM inh. inhibition, % at 10.9 µM. 1,700 tested, 54% active. AID 2166;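 active = inhibition above a cutoff equal to the mean inhibition of all tested compounds plus 3 SD, cut at about 30% in these data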;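 also: 0% = DMSO wells and 100% = unlabeled Bim BH3 control peptide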
# MCL1 BIM confirm: MCL1-BIM-BH3 interaction inhibition, confirmation; shares compounds with MCL1-BIM inh; 1,700 tested, 61% active; AID 2168; inhibition, % at 10.9 µM; GST-MCL1 / FITC-Bim-BH3 fluorescence polarization;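 active = inhibition above the average of all tested compounds plus 3 SD, cut at about 40% in these data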;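 also: 0% = DMSO wells and 100% = unlabeled Bim-BH3 control peptide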
# Starred values were filed as active, the others as inactive; ? = inconclusive; . = no result shown; + = active, no number. An excerpt weighted towards active compounds, which were near 1.3% of everything screened.
SMILES,MCL1-BIM inh,BCLXL inh,GLD-1 TGE inh,EBV gp42 block,MEX-5 binding,BCLXL inh confirm,MCL1 BIM confirm
COC(=O)CCCC1=CC2=CC(=O)C(C)(OC(=O)c3ccc(Cl)nc3)C(=O)C2=CO1 (centres undefined),66*,55*,57*,.,-35*,46*,69*
COc1cccc(CNC(=O)Cc2ccc(OC)c(S(=O)(=O)N3CCOCC3)c2)c1,-6,3,-2,.,3,.,.
Cc1cc(=O)oc2c3c4c(cc12)OCCN4CCC3,64*,60*,-7,65*,-15,47*,41*
COc1ccc(NC(=O)c2ccc(-c3nn(C)c(=O)c4ccccc34)cc2)cc1,45*,16,5,-2,-2,-4,-7
Nc1ccc(Oc2ccc3nc(-c4ccccc4)c(-c4ccccc4)nc3c2)cc1,0,4,-3,-15,2,.,.
Cn1cccc1/C=C1\SC(=S)N(NC(=O)c2ccccc2Cl)C1=O,-102,-63,-118,-173,.,.,.
CCOC(=O)c1ccc2c(c1)C1C=CCC1C(C(=O)O)N2 (centres undefined),113*,64*,23,84*,.,54*,97*
C=CCn1c(C)cc(C(=O)CSc2n[nH]c(N)n2)c1C,47*,-1,-3,1,-1,13,3
Cn1cc(/C=C2\SC(=O)NC2=S)c2ccccc21,60*,62*,-5,72*,-1,74*,82*
COc1cccc2c1C(=O)c1c(O)c3c(c(O)c1C2=O)C[C@@](O)(C(=O)CO)C[C@@H]3O[C@H]1C[C@H](N)[C@H](O)[C@H](C)O1,+,+,+,+,?,+,+
O=C(Cc1ccc(F)cc1)Oc1ccc(C(=S)N2CCCC2)cc1,10,3,-1,-3,2,.,.
CC1=Nc2ccccc2N=C(NC(=O)c2ccccc2)C1c1ccccc1 (centres undefined),7,4,-4,7,0,.,.
CCOc1ccccc1CN1CCN(CC2=Cc3cc(OC)ccc3OC2)CC1CCO (centres undefined),1,5,3,-5,0,.,.
COc1ccc(NC(=O)CSc2nc3nc(C)cc(C)c3c(=O)[nH]2)cc1,55*,35*,16,.,2,2,3
O=C(O)/C(=C\c1ccc(Cl)c([N+](=O)[O-])c1)c1ccc(S(=O)(=O)N2CCCC2)s1,43*,11,-1,.,.,19,49*
Nc1ccc(-c2cnc3ccccc3n2)cc1,4,2,5,.,-1,.,.
Fc1ccc(C2Nc3cccc4cccc(c34)N2)cc1,41*,19,10,.,-6,13,8
Cc1cc(=O)oc(C)c1C(=O)Nc1ccc2ncccc2c1,97*,100*,-27,72*,-19,79*,82*
O=C(CC1OC(=O)c2ccccc21)NNC(=O)c1ccc(F)cc1 (centres undefined),-6,4,-1,.,.,.,.
C=CCN(Cc1nc(-c2ccccc2)no1)C(=O)c1ccco1,6,-3,10,.,0,.,.
COc1cc2c3nnc(-c4ccc(F)cc4)c-3cn(Cc3cccc(F)c3)c2cc1OC,85*,76*,-5,-28,?,82*,87*
Cc1ccccc1CC1(CO)CCCN(C(=O)c2ccc3ncccc3c2)C1 (centres undefined),-12,0,-1,-9,3,.,.
O=C(COc1ccc2c3c(c(=O)oc2c1)CCCC3)NCc1ccccn1,2,7,2,.,1,.,.
CCN(Cc1ccncc1)Cc1ccc(Br)cc1,13,4,7,.,-3,.,.
CC1(C)CC(=O)C2=C(C1)Nc1ccccc1N=C2,106*,91*,63*,31,-16,29,27
O=c1oc2ccccc2cc1-c1nc2ccccc2o1,-3,-1,7,-20,.,.,.
O=C(/C=C/c1ccco1)NC(=S)Nc1cccc(C(=O)O)c1,61*,37*,5,.,-34*,31*,52*
COc1ccc(C(C(=O)NCC2CCCO2)N(C(=O)CNC(=O)c2cccs2)c2ccccc2C)cc1OC (centres undefined),1,6,-3,-14,1,.,.
